Pf growth 48h: Primary qHTS for delayed death inhibitors of the malarial parasite plastid, 48 hour incubation. P. falciparum luciferase growth in erythrocytes, 48 h. Potency, µM (series often up to 28.7 µM), without a hit: at the highest dose activity change, negative = inhibition, most hits filed as inhibitors. 5.9% of 310,000 active. AID 504832, 2011; further: potency means the concentration at half of the fitted maximal effect; on the % scale 0 is the no-effect control and ±100 the full control effect
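Compounds are pin-transferred into medium, infected erythrocytes (2% hematocrit, 0.1% parasitemia final) are added, and plates sit one parasite generation at 37 C in 5% CO2. Detection reagent is then added and luminescence measured.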
CHX counter: Cycloheximide Counterscreen for Small Molecule Inhibitors of Shiga Toxin; max response, %; AID 2314, 2010; 12% of 300,000 active; cell reporter, cycloheximide protein synthesis inhibition counterscreen; in the data active means max response mostly above about 13%, no sharp cut-off; inactive means mostly below about 14%; further: read at 38.3 µM for the half of the compounds with a filed dose; 0% is about no effect
Shiga inhibitor: A qHTS for Small Molecule Inhibitors of Shiga Toxin; Vero cells, Shiga toxin protein synthesis inhibition reporter; inhibition, % at 38.7 µM; 9.2% of 290,000 active; AID 2315, 2010; in the data active means inhibition mostly above about 28%, no sharp cut-off; inactive means mostly below about 43%; further: 0% is about no effect
LmPK inhibitor: qHTS Assay for Inhibitors of Leishmania Mexicana Pyruvate Kinase (LmPK); Potency, µM (titrated, usually from 57.5 µM), inactives show top-dose activity change, negative = inhibition, usual class: inhibitors; 0.37% of 290,000 active; AID 1721, 2009; purified LmPK, Kinase-Glo ATP luminescence, 1 h; Q27686; further: potency means the concentration at half of the fitted maximal effect; on the % scale 0 is the no-effect control and ±100 the full control effect
Target sequence (Q27686 whole entry, looked up): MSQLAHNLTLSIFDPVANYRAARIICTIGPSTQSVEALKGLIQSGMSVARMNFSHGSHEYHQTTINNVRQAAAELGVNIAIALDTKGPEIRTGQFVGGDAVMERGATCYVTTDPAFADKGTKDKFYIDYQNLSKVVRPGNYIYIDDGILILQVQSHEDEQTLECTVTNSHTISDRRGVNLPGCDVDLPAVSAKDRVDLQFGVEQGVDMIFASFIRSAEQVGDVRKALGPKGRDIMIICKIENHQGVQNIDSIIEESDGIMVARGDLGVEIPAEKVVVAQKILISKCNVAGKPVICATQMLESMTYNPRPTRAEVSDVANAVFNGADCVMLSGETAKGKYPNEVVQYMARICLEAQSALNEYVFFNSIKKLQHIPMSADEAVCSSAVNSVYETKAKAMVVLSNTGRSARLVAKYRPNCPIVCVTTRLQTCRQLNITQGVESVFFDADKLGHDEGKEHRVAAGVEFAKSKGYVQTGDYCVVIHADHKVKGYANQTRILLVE
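In 50 mM imidazole pH 7.2 with 7 mM MgCl2, LmPK (0.1 nM) turned over PEP (0.5 mM) and ADP (0.1 mM) for 1 h at room temperature. Luciferase read-out of ATP.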
Pf growth 96h: Primary qHTS for delayed death inhibitors of the malarial parasite plastid, 96 hour incubation; P. falciparum luciferase reporter growth, 96 h; Potency, µM (top dose mostly 28.7 µM), inactives show at the top dose activity change, negative = inhibition, hits mostly inhibitors; 6.9% of 320,000 active; further: potency means the concentration at half of the fitted maximal effect; on the % scale 0 is the no-effect control and ±100 the full control effect
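Infected RBCs, 2% Hct / 0.05% parasitemia final; luciferase-reporter P. falciparum; cpd 96 h, 37 C, 5% CO2; luciferase detection reagent; luminescence.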
* marks the source's active call; other numbers are inactive results; i = inactive; ? = inconclusive; nt = no result shown. Only some compounds are listed: those with a hit (about 22% of all), similar ones and a draw of the others. Unless noted, the call rests on the fitted dose curve; in most records, active means well fitted inhibition curve with a large enough effect; inconclusive means small, poorly fitted or top-dose-only effect, or another doubt; inactive means no such curve, though single readings can be large or run the other way.

SMILES | Pf growth 48h | CHX counter | Shiga inhibitor | LmPK inhibitor | Pf growth 96h
Cc1noc(NC(=O)c2c(-c3c(Cl)cccc3Cl)noc2C)c1[N+](=O)[O-] | ? | -2 | -5 | 3% | ?
COc1cc(OC)c(/C=N/NC(=O)c2ccc(Cn3nc([N+](=O)[O-])cc3C)cc2)c(OC)c1 | -5% | -3 | -2 | -2% | 12%
COc1ccccc1N(Cc1ccccc1)S(=O)(=O)c1cccc(C(=O)Nc2ccc(C)cn2)c1 | 4.1µM* | nt | nt | nt | 1.9µM*
COc1ccc(NC(=S)/N=C(\N)Nc2nc(C)c3ccccc3n2)cc1 | ? | 14* | 21 | 3% | 2.9µM*
CC12CCC(C(=O)Nc3nccs3)(OC1=O)C2(C)C (centres undefined) | 4% | 13 | -10 | -10% | -5%
CN(C)S(=O)(=O)c1ccc(NC(=O)c2cc(F)c(F)cc2Cl)cc1 | -8% | 1 | 14 | 5% | 9%
S=c1[nH]nc(-c2ccco2)n1-c1ccccc1Cl | ? | 33* | 67* | ? | 31%
COc1ccc(C2C(C#N)=C(N)Oc3c2sc2nc(C)cc(C)c32)cc1 (centres undefined) | -1% | 1 | -1 | 2% | nt
CCN1CCN(Cc2c(C(=O)N/N=C(\C)c3ccc(Cl)c(Cl)c3)nnn2-c2nonc2N)CC1 | ? | -3 | -4 | -7% | 1%
COc1ccccc1C(=O)NCc1ccc(-c2nc3ccccc3s2)cc1 | 167% | 41* | 58* | 1% | -27%
COc1ccc(N/C(C)=C/C(=S)Nc2ccccc2)cc1 | 45% | 32* | 43* | 0% | 41%
CCOC(=O)c1c(C)oc2c1c(C=NCc1ccccn1)c(O)c1ccccc12 | 2.1µM* | 29* | 47* | 4% | ?
C=CCn1c(C)nc2ccccc2c1=O | 22% | 5 | -5 | 8% | 13%
O=[N+]([O-])c1ccc2nc(/C=C/c3ccc(Cl)cc3)[nH]c2c1 | 8.3µM* | 60* | 153* | 4% | 8.3µM*
CCN1CCN(Cc2cc(Br)cc(Br)c2O)CC1 | 1.7µM* | -5 | -27 | -1% | nt
COc1ccc(N(C(=O)CNC(=O)c2ccco2)C(C(=O)NC2CCCC2)c2ccncc2)cc1 (centres undefined) | 11% | 11 | 15 | 5% | 2.6µM*
CCC1(C)Cc2ccccc2-c2nc(NCCCO)n(-c3ccccc3)c(=O)c21 (centres undefined) | nt | -1 | -9 | 12% | 10µM*
Cc1cccc(NC(=O)C(=O)NNC(=O)c2ccc(C(C)(C)C)cc2)c1 | 26% | 8 | -13 | 1% | ?
CCOc1ccc(NC(=O)NNC(=O)COc2ccc3ccccc3c2)cc1 | -1% | -3 | -11 | -8% | 2.6µM*
Cc1ccc(NC(=O)CN2CCOCC2)c(Br)c1 | 49% | 23* | nt | -3% | ?
Cc1cc(N2CCN(S(=O)(=O)c3ccccc3)CC2)nc2c(C)cccc12 | -7% | -7 | -7 | -4% | 13µM*
CCN1C(=O)[C@H]2[C@@H](c3ccc(-c4ccc(F)cc4)cc3)N3CCCC[C@@]3(C(=O)OC)[C@H]2C1=O | 9.3µM* | nt | nt | nt | 13µM*
O=C1/C(=C/c2cc3c(cc2Cl)OCO3)N2CCC1CC2 | 16% | -2 | 10 | -1% | 0%
COc1ccc(-c2cc(C(F)(F)F)nc(N3CCN(Cc4ccccc4)CC3)n2)cc1OC | 10µM* | -2 | -13 | -5% | 69%
COCc1cc(CN2CCCC(C(=O)Nc3ccc(-c4ccco4)cc3)C2)ccc1OC (centres undefined) | ? | 1 | 21 | 2% | -13%
SMILES | Pf growth 48h | CHX counter | Shiga inhibitor | LmPK inhibitor | Pf growth 96h
NC(=O)C1CC(=O)N(Cc2ccc3c(c2)OCO3)C(=Nc2ccccc2)S1 (centres undefined) | -20% | -5 | -16 | 1% | 15µM*
CCCc1cc(=O)n2[nH]c(-c3ccc(C)cc3)cc2n1 | 38% | 39* | 73* | -1% | -16%
COc1cccc(-n2nnc3c(=O)n(CC(=O)NC4CCCC4)cnc32)c1 | 3% | -5 | 10 | 6% | 0.33µM*
Brc1ccc(-c2csc(NNC3=NCCCCC3)n2)cc1 | 10µM* | 25* | 42 | 5% | ?
C[C@@H](O)[C@H]1C(=O)N2C(C(=O)O)=C(S[C@@H]3CN[C@H](CNS(N)(=O)=O)C3)[C@H](C)[C@H]12 | 16% | nt | nt | nt | 23%
CNC(=S)N(C1=NCC(c2ccc([N+](=O)[O-])cc2)S1)c1ccccc1 (centres undefined) | -33% | 39* | 56* | 3% | 13µM*
COc1ccc(Oc2c(Cl)cnn(-c3ccc(C)cc3)c2=O)cc1 | 2% | 14* | 2 | 0% | -2%
CC12CCC(c3c(C(=O)N4CCOCC4)nn(-c4ccccc4)c31)C2(C)C (centres undefined) | ? | 19 | 18 | 0% | 1.3µM*
O=C(Cn1nnc(-c2ccccc2)n1)OCc1csc(-c2ccccc2)n1 | 25% | 3 | -8 | 0% | ?
COC(=O)C1=C(NC(=O)c2cccs2)CCS1 | ? | -6 | -6 | -1% | 9.3µM*
CCOc1ccc(/C=C/C(=O)CCC(=O)O)cc1 | 141% | 54* | 74* | -4% | -60%
COc1ccc(OCc2cc(C(=O)NCc3nc(C)cs3)no2)c(Cl)c1 | 27% | 52* | 98* | -12% | ?
CC(C)(C)c1cc(NC(=O)C2CCCO2)no1 (centres undefined) | 194% | 33* | 47* | 3% | 31%
COc1cnn(-c2cccc(C)c2)c(=O)c1Cl | 9% | 19* | 15 | 3% | 150%
c1ccc2c(c1)Cn1nnnc1-2 | 8% | -3 | -13 | 4% | 4.1µM*
Cc1ccc(C)c(N(C(=O)c2csnn2)C(C(=O)NC2CCCC2)c2cccnc2)c1 (centres undefined) | -3% | -7 | -3 | -4% | 10%
COc1ccc(C(=O)Nc2cccc(/C=C/c3nc4ccccc4c(=O)[nH]3)c2)cc1 | 38% | 20* | 107* | -2% | 72%
Cn1nc(-c2ccc(N3CCN(CCO)CC3)c([N+](=O)[O-])c2)c2ccccc2c1=O | -30% | -2 | -19 | -3% | 7%
Oc1cccc2cccnc12 | ? | -3 | 2 | -7% | ?
O=C(CSc1ccc(-c2cccnc2)nn1)Nc1ccc(F)cc1F | 2% | 14 | -7 | -10% | ?
COCC(=O)OCC(=O)c1cc(C)n(-c2ccc(Br)cc2)c1C | -11% | -4 | -6 | 2% | ?
CCOc1ccc(C2=NNC(c3cccs3)=Nc3ccc(OC)cc32)cc1 | 12µM* | 35* | 85* | -2% | -31%
CC(=O)n1cc([C@H]2C=C(C(=O)Nc3ccccc3)O[C@@H](OCCCCO)C2)c2ccccc21 | 9.3µM* | 15 | 2 | 8% | ?
O=S(=O)(c1ccccc1)N(Cc1nc(-c2ccccc2)no1)C1CCCCC1 | ? | 6 | 0 | 4% | 1%
CC(C)CCOP(=O)(c1ccc(N(C)C)cc1)C(Nc1ccccc1)c1ccc(N(C)C)cc1 (centres undefined) | ? | 3 | 5 | 4% | ?
O=C(CCc1ccncc1)N1CCCC(Nc2ccc(F)c(F)c2)C1 (centres undefined) | 0% | 1 | -2 | -1% | 13µM*
Cc1ccc(S(=O)(=O)N2CCOC23CCN(C(=O)C(=O)NCCC(C)C)CC3)cc1 | -8% | nt | nt | nt | 9%
